In all, about 16,000 compounds went through this assay and about 5,100 (32%) were called active. Inconclusive results (about 25%) are left out. Calls follow the shape of the dose curve; as a rule, active = well fitted curve in the direction sought with a large enough effect; inconclusive = small, poorly fitted or top-dose-only effect, or effect the other way; inactive = no such curve, though single readings can be large or run the other way. The list shows a part of the results.
These molecules were tested against Cytochrome P450 3A4 (Homo sapiens) (UniProt P08684) (assay: Cytochrome panel assay with activity outcomes). Details: recombinant CYP, pro-luciferin dealkylation, luminescence, p450-cyp3a4; series mostly up to 57.1 µM.
% is scaled to controls: 0 for no effect and ±100 for the full control effect.

Sequence of Cytochrome P450 3A4 (Homo sapiens) (P08684 whole entry, looked up): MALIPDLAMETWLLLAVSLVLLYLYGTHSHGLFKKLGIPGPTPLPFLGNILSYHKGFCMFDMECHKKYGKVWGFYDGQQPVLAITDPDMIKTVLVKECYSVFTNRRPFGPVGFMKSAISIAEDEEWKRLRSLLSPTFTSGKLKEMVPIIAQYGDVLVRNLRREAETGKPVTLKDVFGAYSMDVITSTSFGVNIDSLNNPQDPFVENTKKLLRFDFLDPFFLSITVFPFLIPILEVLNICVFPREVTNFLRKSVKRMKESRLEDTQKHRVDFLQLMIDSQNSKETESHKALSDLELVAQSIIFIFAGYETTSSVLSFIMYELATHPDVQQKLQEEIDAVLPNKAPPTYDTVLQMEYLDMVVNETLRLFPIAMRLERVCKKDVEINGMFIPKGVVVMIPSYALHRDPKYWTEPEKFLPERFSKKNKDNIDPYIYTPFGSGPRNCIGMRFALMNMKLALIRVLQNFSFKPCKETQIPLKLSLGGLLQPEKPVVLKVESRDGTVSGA

AC50, inactive:
CCCCCCCCCCCCCCCCCCc1ccc(C(=O)/C=C\C(=O)O)cc1
CN[C@@H]1[C@H](O[C@@H]2O[C@H](CO)[C@@H](N)[C@H](O)[C@@H]2O)O[C@H]2C[C@@H](N)[C@@H](O[C@H]3[C@@H](O)[C@H](O)[C@H](N)C[C@@H]3N)O[C@H]2[C@H]1O
O=[N+]([O-])c1cccc2cn[nH]c12
Cn1c(C(=O)NCC2CCCO2)cc2c(=O)n3ccccc3nc21 (configuration not stated)
Cc1ccc(C2C(C(=O)c3sc(C)nc3C)=C(O)C(=O)N2CCN2CCOCC2)o1 (configuration not stated)
O=C(O)CONC(=O)c1cc(OCC(F)(F)F)ccc1OCC(F)(F)F
O=C(NC(N1CCCC1)C(Cl)(Cl)Cl)c1ccccc1 (configuration not stated)
CSc1nc(C2CC2)cc(-c2cccs2)c1C#N
O=C1N=C(N2CCOCC2)S/C1=C\C=C/c1ccccc1
COc1ccc(-c2cc(C(F)(F)F)nc(N3CCN(C)CC3)n2)cc1OC
Cc1cc(C(C)(C)C)c(O)c(C)c1CC1=NCCN1
COc1cc(/C=C\C(=O)N2CCC=CC2=O)cc(OC)c1OC
OCCN1CCN(C(=S)c2ccc(Br)cc2)CC1
CC(=O)N(/N=C/c1cccc(C)c1)c1nc(-c2ccc(Br)cc2)cs1
COCCNC(=O)c1cc(-c2cccc(OC)c2)on1
CCC(=O)c1ccc(OCC(O)CN(CCc2ccccc2)Cc2ccccc2)cc1 (configuration not stated)
Cc1ccc(CCN2CC(C(=O)NCCN3CCOCC3)CC2=O)cc1 (configuration not stated)
CCOC(=O)C(NC(C)=O)C(=O)O (configuration not stated)
CN(C)c1ncc2ncc(=O)n(CCc3ccccc3)c2n1
Cc1cc(C=C(C#N)C#N)c(C)n1-c1ccccc1
COc1ccc(-c2nc3cnc(N4CCOCC4)nc3n(Cc3cccs3)c2=O)cc1
CN(C)[C@@H]1C(=O)C(C(N)=O)=C(O)[C@]2(O)C(=O)C3=C(O)c4c(O)ccc(Cl)c4[C@H](O)[C@H]3C[C@@H]12
COCCn1c(=O)c(-c2ccc(Cl)cc2)nc2cnc(N(C)C)nc21
CCOc1nc(N=C(N)N)nc2c(C)cccc12
O=C1NCN(c2ccccc2)C12CCN(CCCC(c1ccc(F)cc1)c1ccc(F)cc1)CC2
CC(C)OC(=O)C(C#N)c1nc2ccccc2nc1N1CCN(Cc2ccccc2)CC1 (configuration not stated)
CS(=O)(=O)Nc1cccc(-c2ccc3ncnc(NC4CCNCC4)c3c2)c1
Cc1nn(C)cc1CNC(=O)CCC(=O)O
O=C(N/N=C/c1ccccn1)c1ccco1
O=C1NCCN1Cc1cccc(Cl)c1
CCOC(=O)c1cnc2cc(-c3ccc(C(C)(C)C)cc3)nn2c1N
O=C(NCCNC[C@@H](O)COc1ccc(O)cc1)N1CCOCC1
c1ccc(CCc2nc(-c3ccccc3)no2)cc1

AC50, active:
COc1ccc(-c2nc3cnc(Nc4cccc(OC)c4)nc3n(CCC#N)c2=O)cc1 3.98 µM
COC(=O)C(NNc1ccccc1)(NC(=O)c1ccccc1F)C(F)(F)F (configuration not stated) 1.58 µM
Cn1c(=O)[nH]c(=O)c2c1nc(CN(Cc1ccccc1)Cc1ccccc1)n2CCN1CCOCC1 4.47 µM
CCOc1ccc(CN(C(=O)c2oc3ccccc3c2C)C2CCS(=O)(=O)C2)cc1 (configuration not stated) 12.6 µM
COc1ccc(C2C3=C(CC(C)(C)CC3=O)Oc3ncn(CC(C)C)c(=N)c32)cc1 (configuration not stated) 12.6 µM
CCC/C=C(\CCC)C(NS(=O)(=O)c1cccs1)c1ccc(C(=O)OC)cc1 (configuration not stated) 3.16 µM
COC(=O)C/C=C\[C@@H](C)[C@@H](/C=N\O[C@@H](C)c1cc(-c2c(C)cc(C)cc2C)no1)NS(=O)(=O)c1ccc(C)cc1 3.16 µM
O=C(Nc1cccc2ncccc12)c1ccc(-c2ccc(Br)cc2)o1 2.82 µM
COCCn1c(C)cc2c(c1=O)C(c1ccccc1F)C(C#N)=C(N)O2 (configuration not stated) 5.62 µM
N#Cc1ccccc1-c1ccc2ncnc(NC3CC3)c2c1 2 µM
O=C1C2=C(NC(=S)NC2c2ccc(Cl)cc2)NC(c2ccc(Cl)cc2)N1c1ccc(Cl)cc1 (configuration not stated) 2.82 µM
CCc1cccc(C)c1NC(=O)CSc1nc2ccc(N3C(=O)c4ccccc4C3=O)cc2s1 4.47 µM
COc1ccc(OC)c2[nH]c(=O)c(CCNC(=O)C3CCCCC3)cc12 8.91 µM
Cc1c(NC(=S)/C=C2\N(C)c3ccccc3C2(C)C)c(=O)n(-c2ccccc2)n1C 5.62 µM
CCC(C)(C)n1nnnc1C(C(C)C)N(Cc1ccco1)Cc1cc2cc3c(cc2[nH]c1=O)OCO3 (configuration not stated) 1 µM
c1coc(CN2CCN(C(c3cccs3)c3nnnn3C3CCCC3)CC2)c1 (configuration not stated) 14.1 µM
CCC/C=C(\CCC)C(NS(=O)(=O)c1cccc2cccnc12)c1ccc(C(=O)OC)cc1 (configuration not stated) 5.01 µM
COc1cc(C(=O)NC(=S)Nc2ccc3oc(=O)ccc3c2)cc(OC)c1OC 4.47 µM
CN(C)CCCn1cc(C2=C(c3c[nH]c4ccccc34)C(=O)NC2=O)c2ccccc21 12.6 µM
CCCC[C@@H]1C[C@H]1C(NC(=O)c1cccs1)c1ccc(C(F)(F)F)cc1 (some centres not stated) 3.16 µM
Cc1cccc(CNc2cc(-c3ccc(C(=O)N(C)C)cc3)ncn2)c1 3.16 µM
Cc1ccc(S(=O)(=O)CCC(=O)Nc2nc3c(s2)CCCC3)cc1 8.91 µM
CN(C)c1nccc(N(Cc2ccccc2)Cc2ccccc2)c1C#N 12.6 µM
O=C(Nc1nccs1)c1sc2cc(Cl)ccc2c1Cl 10 µM
COc1ccc(CNc2ccnc(-c3ccccc3OC)n2)c(OC)c1 6.31 µM
c1ccc(SCc2nc3ccccc3[nH]2)cc1 12.6 µM
CN(C)c1ccc(-c2nc(Nc3ccncc3)c3ccccc3n2)cc1 7.94 µM
FC(F)(F)c1ccccc1-c1nc(NCc2cccnc2)c2ccccc2n1 2 µM
CNC(=O)[C@H](C)[C@H]1C[C@]1(C)[C@H](NC(=O)OCc1ccccc1)c1ccccc1 2 µM
Cc1ccc(CNC(=O)C2CCCN2C(=O)NCc2ccccc2)cc1 (configuration not stated) 3.55 µM
COc1cc(C(=O)NCCC(=O)NCc2ccc3c(c2)OCO3)cc(OC)c1OC 0.447 µM
COc1cccc(Nc2ncc3nc(C)c(=O)n(-c4ccccc4)c3n2)c1 15.8 µM
CC(C)CN1CC[C@@]2(CCCN(C(=O)c3cc(C(F)(F)F)cc(C(F)(F)F)c3)C2)C1 12.6 µM
CCN(C1CCCCC1)S(=O)(=O)c1ccc(S(=O)(=O)NCc2ccncc2)cc1 7.08 µM
CS(=O)(=O)Nc1cccc(-c2cncnc2NCc2cccs2)c1 0.398 µM
CC(=O)OC[C@@H]1O[C@@H](O/N=C2/C[C@@H](O)[C@@H](O)[C@@H]3[C@@H]4C(=O)N(Cc5ccc6c(c5)OCO6)C(=O)[C@H]4CC[C@H]23)[C@H](OC(C)=O)[C@H](OC(C)=O)[C@@H]1OC(C)=O 5.01 µM
C[C@H](CO)NC(=O)[C@H](C)[C@@H]1C[C@@]1(C)[C@@H](NC(=O)OCc1ccccc1)c1ccccc1 5.01 µM
COc1ccc(CNc2ncnc3ccc(-c4ccccc4C#N)cc23)c(OC)c1 1 µM
COc1cccc(N(CC(=O)Nc2cccc(C(C)=O)c2)S(C)(=O)=O)c1 11.2 µM
COc1ccc(CCNC(=O)C2CCN(S(=O)(=O)N3CC(C)CC(C)C3)CC2)cc1OC (configuration not stated) 7.08 µM
Cc1nn(Cc2c(F)c(F)c(F)c(F)c2F)c(C)c1NC(=O)c1cccc(COc2ccccc2Cl)c1 3.98 µM
O=C(NC(NCc1ccccc1)C(Cl)(Cl)Cl)c1cccnc1 (configuration not stated) 12.6 µM
O=C(Cc1ccccc1)NC(NCCc1ccccc1)C(Cl)(Cl)Cl (configuration not stated) 14.1 µM
Cc1cccc(NC(=O)CSc2nnc(-c3ccco3)c(-c3ccco3)n2)c1C 15.8 µM

activity, negative = inhibition, inactive:
O=C(O)C[C@H](Cc1ccccc1)C(=O)O -6.62% [at 11.4 µM]
O=C(Cc1ccc(Cl)cc1)NNC(=O)Nc1cccc2ccccc12 -12.3% [at 2.29 µM]
CC(C)CC(=O)N1CCC(N2CCN(c3ccccc3)CC2)CC1 6.02% [at 2.29 µM]
Cc1nc(S(=O)(=O)c2cccc(Cl)c2)nc2c1CCC2 18.2% [at 2.29 µM]
O=C1Oc2ccccc2C2(O)C3CCCCCC3C12 (configuration not stated) -27.4% [at 11.4 µM]
Nc1nc(-c2ccccc2)c(-c2ccccc2)s1 -8.94% [at 2.29 µM]
O=C(O)c1cc(N=Cc2ccccc2O)cc(C(=O)O)c1 -17.4% [at 11.4 µM]
CC/C=C\CC[C@H](O)C1=CCCCC1=O -12.1% [at 11.4 µM]
OC[C@@H]1O[C@@H](N2CCN([C@@H]3O[C@@H](CO)[C@@H](O)[C@H](O)[C@H]3O)CC2)[C@@H](O)[C@H](O)[C@H]1O 2.3% [at 11.4 µM]
COc1ccc(/C=N/NC(=O)c2ccn[nH]2)cc1COc1ccc(F)cc1 -10.3% [at 2.29 µM]
O=C(O)c1nnsc1COCc1ccccc1 -0.287% [at 11.4 µM]
COCCN(C(=O)c1ccco1)c1nnc(-c2ccc(OC)cc2)s1 -28.3% [at 2.29 µM]
CN1C(=O)c2ccccc2C(C(=O)O)C1c1cn(C)c2ccccc12 (configuration not stated) 7.7% [at 2.29 µM]
O=C(N/N=C1/C[C@@H](O)[C@@H](O)[C@@H]2[C@@H]3C(=O)N(Cc4ccccc4)C(=O)[C@H]3CC[C@H]12)OCc1ccccc1 -21.6% [at 11.4 µM]
O=S(=O)(O)c1ccc(-c2nnc(-c3ccccn3)nc2-c2ccc(S(=O)(=O)O)o2)o1 6.48% [at 11.4 µM]
